TLR4-MyD88 BLA: blocks binding of human TLR4 to MyD88; HeLa CL3-4 TLR4/MyD88 BLA complementation, FRET ratio; hit rate 0.18% among 200,000; inhibition, % at 8.4 µM; in the data active = inhibition above about 25%;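 note: 0% = vehicle and 100% = reference inhibitor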
HSF1 activator: increases HSF-1 driven luciferase reporter signal; activation, % at 9 µM; hit rate 1.7% among 300,000; NIH3T3-HGL HSF-1 luciferase reporter, MG132, 8 h; 100% = twice DMSO control signal; AID 504408;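 active = mean replicate activation of at least 50% with a set share of replicates each reaching 50%; inconclusive = only one of those two conditions met; inactive = mean below 50% and too few replicates reaching it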;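 note: 0% = median of the neutral control wells and 100% = twice that signal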
HSF1 inhib: HSF1 inhibition | hit rate 0.77% among 300,000 | NIH3T3-HGL HSE-luciferase, MG132-induced, luminescence 8 h; hits give low values | activity change, negative = inhibition, % at 7.5 µM (by protocol);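 active = more than half of replicate wells show activity change below -50%, luminescence cut by over half; inconclusive = some wells, but at most half, below -50%; inactive = no replicate well below -50%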;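 note: luciferase reports HSF-1 transcriptional activity via heat shock element; 0% = median of DMSO wells and -100% = zero luminescence signal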
TLR9-MyD88 inh: inhibitors of human TLR9-MyD88 binding; Q9NR96+Q99836; CHO BLA complementation TLR9-MyD88, CCF4 FRET ratio; inhibition, % at 4.98 µM; hit rate 0.21% among 340,000;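 active = inhibition above the mean over all tested compounds plus 3 SD, cut at about 21% in these data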;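 note: 0% = DMSO only wells and 100% = clavulanate BLA inhibitor control wells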
NOD2-RIPK2 inh: blocks binding of human NOD2 to RIPK2; O43353; CHO BLA complementation NOD2-RIPK2, CCF4 ratio; inhibition, % at 4.98 µM; hit rate 0.38% among 360,000; in the data active = inhibition above about 21%;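 note: 0% = vehicle only and 100% = reference blocker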
TLR4 MyD88 cnf: TLR4-MyD88 interaction inhibition confirmed; shares compounds with TLR4-MyD88 BLA; HeLa CL3-4 BLA complementation, CCF4 FRET ratio; inhibition, % at 8.4 µM; hit rate 50% among 350; AID 941;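 active = mean inhibition across three repeat runs above about 25% carried over from the earlier screen, limit read from the data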;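 note: plate controls were DMSO only for no effect and clavulanic acid blocking BLA at full dose for full effect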
BLA inh HeLa: inhibits beta-lactamase activity, counter-screen to TLR4-MyD88 binding inhibitors. shares compounds with TLR4-MyD88 BLA. HeLa BLA reporter, CCF4 FRET ratio. inhibition, % at 8.4 µM. hit rate 63% among 350. AID 1237;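 active = mean inhibition over three repeats above about 26% taken from the earlier screen, limit read from the data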;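 note: HeLa cells stably expressing beta-lactamase reporter as counterscreen for TLR4-MyD88 inhibitors; 0% = DMSO and 100% = clavulanic acid full inhibition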
TLR9-MyD88 cf: confirmation of human TLR9-MyD88 binding inhibitors | shares compounds with TLR9-MyD88 inh | CHO TLR9/MyD88 BLA complementation, CCF4 FRET ratio | inhibition, % at 4.98 µM | hit rate 51% among 680 | AID 540250;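 active = mean inhibition across three repeats above about 21% taken from the earlier screen, limit read from the data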;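 note: blue over green emission ratio reports constitutive TLR9 MyD88 association via BLA complementation; 0% = DMSO vehicle wells and 100% = clavulanate BLA inhibitor wells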
BLA counter-1: counter-screen for TLR9-MyD88 inhibitors: non-selective beta-lactamase inhibitors | shares compounds with TLR9-MyD88 inh | CHO-BLA cells, CCF4 FRET ratio, BLA reporter | inhibition, % at 4.98 µM | hit rate 7% among 680;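 active = mean inhibition above a 50% cutoff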;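 note: counterscreen of TLR9-MyD88 hits on CMV-driven BLA in CHO-K1 cells; 0% = DMSO alone and 100% = clavulanate blocking BLA; higher means less blue over green ratio so more BLA blockade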
TLR9 CHO tox: counter-screen for TLR9-MyD88 inhibitors: cytotoxicity in CHO cells; shares compounds with TLR9-MyD88 inh; luminescence; inhibition, % at 4.98 µM; hit rate 39% among 680; AID 588336; in the data active = inhibition above about 11%
NOD2 RIPK2 conf: confirmation of human NOD2-RIPK2 interaction inhibitors; shares compounds with NOD2-RIPK2 inh; CHO cells, NOD2-RIPK2 BLA complementation, CCF4 FRET; inhibition, % at 4.98 µM; hit rate 70% among 1,200; AID 624370;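 active = mean inhibition across replicates above a set limit taken from the earlier primary screen, cut at about 21% in these data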;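 note: 0% = DMSO-only wells and the high end = clavulanate BLA-blocked wells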
BLA counter-2: hits BLA reporter in NOD2-RIPK2 inhibitor counterscreen | inhibition, % at 4.98 µM | CHO BLA reporter, CCF4 FRET ratio | hit rate 57% among 1,200 | shares compounds with NOD2-RIPK2 inh;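 active = mean inhibition above the low-control mean inhibition plus three low-control SD, cut at about 11% in these data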;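 note: 0% = DMSO only wells and 100% = clavulanate high control wells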
Active calls of the source: *. Sampled rows, rich in hits. Any-hit rate of the full collection: about 2.4%.

Results for C=CCn1c(NCc2cc(Cl)ccc2O)nc2ccccc21 ?
HSF1 activator: 9; HSF1 inhib: 3; TLR9-MyD88 inh: 1; NOD2-RIPK2 inh: 2

What do the screens show for `O=C(Nc1ccc2oc(-c3ccncc3)nc2c1)c1ccccc1`?
TLR4-MyD88 BLA: -2; HSF1 activator: -1; HSF1 inhib: 4; TLR9-MyD88 inh: 6; NOD2-RIPK2 inh: -11

Results for CCCCNC(=O)c1nn(-c2ccccc2OC)c(=O)c2ccccc12 ?
TLR4-MyD88 BLA: 26*; HSF1 activator: 23; HSF1 inhib: 5; TLR9-MyD88 inh: 24*; NOD2-RIPK2 inh: 26*; TLR4 MyD88 cnf: 20; BLA inh HeLa: 23; TLR9-MyD88 cf: 14; BLA counter-1: 18; TLR9 CHO tox: 1; NOD2 RIPK2 conf: 23*; BLA counter-2: 24*

Results for C/C(=N\NS(=O)(=O)c1ccc([N+](=O)[O-])cc1)c1ccc2c(c1)OCO2 ?
HSF1 activator: -3; HSF1 inhib: 1; TLR9-MyD88 inh: -14; NOD2-RIPK2 inh: -11

What do the screens show for `Cc1cc(C)nc(SCC(=O)NNS(=O)(=O)c2ccc(C#N)cc2)n1`?
TLR9-MyD88 inh: 0; NOD2-RIPK2 inh: -4

How did CS(=O)(=O)N(CC(=O)NCC1CCCO1)c1cc(Cl)c(Cl)cc1Cl (centres undefined) do in these assays?
TLR4-MyD88 BLA: -8; HSF1 activator: 9; HSF1 inhib: -6; TLR9-MyD88 inh: 4; NOD2-RIPK2 inh: -4

What do the screens show for `Nn1c(COc2cccc(Br)c2)nnc1SCC(=O)NCC1CCCO1` (centres undefined)?
TLR9-MyD88 inh: 4; NOD2-RIPK2 inh: 6

Results for Cc1cc(C)n2nc(C(=O)OCC(=O)NCc3ccc(Cl)cc3)nc2n1 ?
TLR9-MyD88 inh: 2; NOD2-RIPK2 inh: -2

What do the screens show for `S=c1[nH]nc(COc2ccccc2)n1/N=C/c1ccc(Cl)cc1`?
HSF1 activator: 4; HSF1 inhib: -7; TLR9-MyD88 inh: -8; NOD2-RIPK2 inh: -2

Results for CCOC(=O)C1=C(CSc2nc(-c3ccccc3)ccc2C#N)OC(N)=C(C#N)C1c1cccnc1 (centres undefined) ?
TLR4-MyD88 BLA: 27*; HSF1 activator: 0; HSF1 inhib: -1; TLR9-MyD88 inh: 14; NOD2-RIPK2 inh: 21*; TLR4 MyD88 cnf: 6; BLA inh HeLa: 15; NOD2 RIPK2 conf: 26*; BLA counter-2: 37*

How did O=C(c1cccs1)N1CCN(c2cccc(Cl)c2)CC1 do in these assays?
HSF1 activator: 14; HSF1 inhib: 2; TLR9-MyD88 inh: -1; NOD2-RIPK2 inh: -10

Results for Nc1ccc2c(c1)Cc1cc([N+](=O)[O-])ccc1-2 ?
TLR4-MyD88 BLA: 46*; HSF1 activator: 23; HSF1 inhib: -5; TLR9-MyD88 inh: 46*; NOD2-RIPK2 inh: 49*; TLR4 MyD88 cnf: 38*; BLA inh HeLa: 67*; TLR9-MyD88 cf: 31*; BLA counter-1: 34; TLR9 CHO tox: 11*; NOD2 RIPK2 conf: 58*; BLA counter-2: 54*

Results for O=C1c2cccc3c([N+](=O)[O-])ccc(c23)C(=O)N1Cc1cccnc1 ?
TLR4-MyD88 BLA: 77*; HSF1 activator: -8; HSF1 inhib: -2; TLR9-MyD88 inh: 66*; NOD2-RIPK2 inh: 78*; TLR4 MyD88 cnf: 79*; BLA inh HeLa: 104*; TLR9-MyD88 cf: 49*; BLA counter-1: 66*; TLR9 CHO tox: 72*; NOD2 RIPK2 conf: 84*; BLA counter-2: 71*

Results for Cc1[nH]c2ccccc2c1/C=N/Nc1ccc([N+](=O)[O-])cc1 ?
TLR4-MyD88 BLA: 31*; HSF1 activator: 42; HSF1 inhib: 31; TLR9-MyD88 inh: 26*; NOD2-RIPK2 inh: 28*; TLR4 MyD88 cnf: 24; BLA inh HeLa: 43*; TLR9-MyD88 cf: 17; BLA counter-1: 15; TLR9 CHO tox: 4; NOD2 RIPK2 conf: 30*; BLA counter-2: 42*

What do the screens show for `Cc1n[nH]c(C)c1N1C(=O)c2cccc3c(Br)ccc(c23)C1=O`?
TLR4-MyD88 BLA: 73*; HSF1 activator: 27; HSF1 inhib: 18; TLR9-MyD88 inh: 48*; NOD2-RIPK2 inh: 57*; TLR4 MyD88 cnf: 45*; BLA inh HeLa: 79*; TLR9-MyD88 cf: 22*; BLA counter-1: 26; TLR9 CHO tox: 4; NOD2 RIPK2 conf: 71*; BLA counter-2: 59*

What do the screens show for `C/C(=N\Nc1ccc([N+](=O)[O-])cc1)c1ccc2c(c1)OCO2`?
TLR4-MyD88 BLA: 32*; HSF1 activator: 30; HSF1 inhib: 23; TLR9-MyD88 inh: 32*; NOD2-RIPK2 inh: 23*; TLR4 MyD88 cnf: 35*; BLA inh HeLa: 60*; TLR9-MyD88 cf: 28*; BLA counter-1: 27; TLR9 CHO tox: 8; NOD2 RIPK2 conf: 19; BLA counter-2: 25*

What do the screens show for `O=C(Cn1ncc(Cl)c(Cl)c1=O)c1ccc(Cl)cc1`?
TLR4-MyD88 BLA: 29*; HSF1 activator: 56*; HSF1 inhib: 29; TLR9-MyD88 inh: 32*; NOD2-RIPK2 inh: 34*; TLR4 MyD88 cnf: 22; BLA inh HeLa: 8; TLR9-MyD88 cf: 18; BLA counter-1: 13; TLR9 CHO tox: 72*; NOD2 RIPK2 conf: 39*; BLA counter-2: 6

How did O=C(COC(=O)c1ccco1)Nc1ccc(N2CCOCC2)cc1 do in these assays?
TLR9-MyD88 inh: 2; NOD2-RIPK2 inh: -2

Results for COc1ccc(C2C(C#N)=C(C)NC3=C2C(=O)c2ccccc23)cc1 (centres undefined) ?
TLR4-MyD88 BLA: 5; HSF1 activator: 13; HSF1 inhib: 1; TLR9-MyD88 inh: 5; NOD2-RIPK2 inh: -10

What do the screens show for `CCOC(=O)/C=C/C(=O)Nc1ccc(Oc2ccccc2)cc1`?
TLR4-MyD88 BLA: 1; HSF1 activator: -1; HSF1 inhib: 6; TLR9-MyD88 inh: 5; NOD2-RIPK2 inh: 6

Bioassay records: PubChem BioAssay, several laboratories
